Bioassay records as filed in PubChem.
This is a sample that favours compounds with a hit; in the whole collection about 4.1% have one here.
EBV LMP1 NFkB: reduces LMP1-driven NF-kappaB luciferase signal | LMP1-induced NF-kappaB luciferase reporter cells, luminescence | inhibition, % at 12.5 µM | hit rate 0.69% among 350,000 | AID 504558; in the data active = inhibition above about 41%; inconclusive = no clear call, values can overlap the other calls;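 note: 0% = neutral control wells and 100% = reference inhibitor control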
Peg3 prom inh: Peg3 promoter activity inhibition; HeLa PEG-Prom luciferase reporter, luminescence, overnight; inhibition, % at 20 µM; hit rate 1.7% among 360,000; AID 588405;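 active = inhibition of at least 50% at 20 µM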
Shn3 inh set2: Schnurri-3 reporter inhibition in Clone20 osteoblasts; Clone20 osteoblast Shn3 3'UTR firefly luciferase, 24 h; inhibition, % at 12.5 µM; hit rate 0.52% among 360,000;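 active = mean inhibition of at least 75% with every replicate also reaching 75%; inconclusive = mean inhibition at least 75% but some replicate below; inactive = mean inhibition below 75%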;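 note: 0% = median of neutral control wells and 100% = pilot-screen positive control compound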
TROY NFkB inh: inhibitors of TROY-dependent NF-kB signaling. inhibition, % at 10 µM. hit rate 0.98% among 360,000. AID 1347056. Q293 LMP1-TROYcd NF-kB luciferase reporter, 4 h;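 active = compounds whose plate-normalised and pattern-corrected inhibition of the luciferase reporter signal at the single screening dose is 50% or more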
TRPM1 prom inh: MITF TRPM1 promoter inhibition in SK-MEL-5 cells. hit rate 0.83% among 330,000. inhibition, % at 12.5 µM. SK-MEL-5 TRPM1 promoter luciferase, 24 h;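 active = mean inhibition across replicates of 60% or more, whatever share of single replicates reaches that level; inconclusive = some that reach 60%, reason not given; inactive = mean inhibition across replicates below 60%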
TWEAK-Fn14 inh: blocks TWEAK-Fn14 interaction in a reporter cell assay; TWEAK-stimulated Fn14 reporter cells, luciferase luminescence, 8 h; inhibition, % at 10 µM; hit rate 2% among 360,000; in the data active = inhibition above about 50%
Numbers without * were called inactive; ? = inconclusive; · = no result shown.

SMILES	EBV LMP1 NFkB	Peg3 prom inh	Shn3 inh set2	TROY NFkB inh	TRPM1 prom inh	TWEAK-Fn14 inh
CCN1CCN(c2cc(C)c3cc(NC(=O)CCC(=O)Nc4ccc(OC)cc4OC)ccc3n2)CC1	-10.9	4.3	-28.7	-11.3	1.0	4.1
CC[n+]1ccccc1/C=C/c1ccc(N(C)C)cc1	8.8	5.2	80.0	25.5	42.3	38.4
COc1ccc(COC(=O)c2cc([N+](=O)[O-])ccc2N2CCOCC2)cc1F	1.3	-4.9	31.0	9.6	66.1*	35.8
COC(=O)CN1C(=O)N(c2ccccc2)C(N(O)C(=O)Nc2ccccc2)C1(C)C (stereo not drawn)	-3.7	-9.3	-47.9	-27.1	-13.9	0.1
O=C(NNC(=S)Nc1ccc(Cl)c(Cl)c1)c1ccccn1	62.2*	18.1	91.6*	-11.6	39.8	-13.7
Cc1cccnc1NC(=O)c1cccc(NC(=O)CC2SC(N3CCCCC3)=NC2=O)c1 (stereo not drawn)	4.6	-0.7	-50.3	3.1	·	-1.0
COc1ccc2[nH]c3c(=O)n(/N=C/[C@H]4C(C)C=C(C)CC4C)c(=O)[nH]c3c2c1 (stereo partly drawn)	5.5	51.0*	1.5	-22.6	16.9	7.4
COc1ccc(C(C)NC(=O)Cc2cccs2)cc1 (stereo not drawn)	35.9	18.4	-2.1	-16.1	-0.7	-5.2
COc1cc(SC)ccc1C(=O)Nc1ccc(Cl)cn1	67.9*	28.1	-14.3	73.8*	58.6	90.8*
COc1ccc(S(=O)(=O)N2CCN(C(=O)c3cc(-c4ccc(Br)cc4)n[nH]3)CC2)cc1OC	17.5	35.0	90.6*	42.6	21.7	37.7
C=CCOc1ccccc1CNc1ccc2c(c1)OCCO2	20.3	-3.3	35.1	85.0*	31.5	90.7*
CC(C)(C)c1ccc(C(=O)NC(=O)CSc2n[nH]c(N)n2)cc1	-3.8	-29.0	0.3	-16.0	-13.0	-9.2
COC(=O)c1c(NC(=S)NN2CCN(C)CC2)sc2c1CCC(C)C2 (stereo not drawn)	-17.8	106.7*	17.5	-7.9	50.6	-27.8
COc1cc(C(=O)Nc2scc(-c3ccc(Br)cc3)c2C(=O)O)cc(OC)c1OC	1.2	37.2	-2.9	71.9*	5.0	-6.7
COc1cccc2cc(C(=O)Nc3cccc(C)n3)c(=O)oc12	-19.8	5.8	-25.0	49.5	-7.6	56.8*
Cc1cc(N2CCC(C)CC2)n2nc(C)c(-c3ccccc3)c2n1	-2.4	-19.6	-23.8	-12.5	-1.9	-9.7
COc1ccccc1CCn1c(N)cc(=O)[nH]c1=O	-3.3	6.1	-26.3	-12.6	·	1.7
Oc1ccc(N=Nc2ccc3c(c2)OCCO3)c2ncccc12	-6.3	-34.1	95.0*	59.9*	73.0*	82.5*
Cc1cc(C)cc(OCC(=O)Nc2ccncc2)c1	2.5	14.2	55.4	11.0	2.2	14.8
Cc1cnc(C(=O)OCC(=O)c2ccc(Br)s2)cn1	-2.5	-1.1	-18.1	-4.1	11.0	-7.0
COC(=O)c1ccc2c(=O)n(CCCCCC(=O)O)c(=O)[nH]c2c1	0.1	5.3	6.9	6.2	1.1	27.0
CCSc1nc(-c2ccc(OC)cc2)cc(-c2ccccc2)c1C#N	4.1	21.8	51.0	-53.8	10.2	-12.1
CN(CC1CCCO1)S(=O)(=O)c1ccc(C(=O)Nc2ccccc2F)cc1 (stereo not drawn)	-5.0	-17.4	-2.3	-10.4	-9.1	-6.3
O=C(NCc1ccc2c(c1)OCO2)c1nc(S(=O)(=O)Cc2ccccc2)ncc1Cl	-8.3	105.9*	94.3*	60.0*	52.4	72.9*
N=c1n(CCN2CCOCC2)c2ccccc2n1CC(=O)c1ccc(Cl)c(Cl)c1	-9.0	5.5	18.2	-9.1	-2.7	17.5
SMILES	EBV LMP1 NFkB	Peg3 prom inh	Shn3 inh set2	TROY NFkB inh	TRPM1 prom inh	TWEAK-Fn14 inh
NNC(=O)c1ccc(OCC2CC(c3ccc(Cl)cc3)=NO2)cc1 (stereo not drawn)	-12.9	-60.3	-4.9	-22.9	-7.9	-9.5
C[C@@H]1CN([C@H](C)CO)S(=O)(=O)c2ccc(Br)cc2O[C@@H]1CN(C)Cc1ccc(C(=O)O)cc1	-7.4	2.9	4.4	-1.2	·	-0.9
CCCn1c(=N)n(CC(O)COc2ccc(C)cc2)c2ccccc21 (stereo not drawn)	-5.3	2.4	24.6	3.3	-8.5	2.6
Cc1nn(S(=O)(=O)c2ccccc2)c(C)c1S(=O)(=O)N1CCC(C)CC1	-3.7	0.0	-8.8	2.2	-6.2	-2.7
O=[N+]([O-])c1ccc(NC(=S)NCCc2ccc(F)cc2)cc1	-3.5	25.7	49.4	27.1	6.0	65.9*
CCOC(=O)Cc1csc(NC(=O)CSc2ncnc3c2cnn3-c2ccc(OC)cc2)n1	10.0	-58.7	-19.2	32.8	-11.0	60.9*
Cc1ccc2c(c1)N(CC(=O)NCCc1ccccc1)C(=O)c1cccnc1O2	3.2	-5.4	-15.4	-7.9	0.5	4.2
Cc1nc(NCc2ccco2)c2c(C)c(C)sc2n1	-21.9	88.1*	-50.9	28.9	54.1	-27.4
CC(=O)c1cccc(N=c2scc(-c3ccc(S(=O)(=O)N4CCOCC4)cc3)n2CCO)c1	33.3	11.4	84.0	19.1	44.4	53.9*
COCCNC(=O)C1(C)CCCN(Cc2cc(-c3ccccc3)on2)C1 (stereo not drawn)	·	1.2	1.4	-3.4	·	-14.9
CCNC(=O)N1CCN(CCCC(c2ccc(F)cc2)c2ccc(F)cc2)CC1	-1.7	-9.5	1.0	19.1	-2.6	-1.8
O=C(c1ccc(S(=O)(=O)N2CCCCC2)cc1)N1CCN(CCN2C(=O)c3cccc4cccc(c34)C2=O)CC1	18.4	68.0*	38.9	50.6*	52.1	54.2*
Cc1ccc(S(=O)(=O)NNC(=O)c2ccc(NC(=O)C3CC3)cc2)cc1	-2.8	-0.3	-11.4	9.0	4.8	8.8
Cc1ccc(Nc2nc(CSc3nnc(-c4cccnc4)n3-c3ccccc3C)cs2)cc1	-7.1	-7.6	1.9	50.7*	3.1	52.6*
CC(=O)Nc1ccc(NC2=Nc3ccccc3N3C2=Nc2c(c(C)nn2-c2ccccc2)C3c2ccccc2)cc1 (stereo not drawn)	?	89.9*	13.5	27.1	78.6*	96.2*
O=C(COC(=O)C1CC1)Nc1ccc(Cl)cc1Cl	-2.8	-11.3	-12.9	-6.0	-7.0	0.0
OC(c1cc(C(F)(F)F)nc2c(C(F)(F)F)cccc12)C1CCCCN1 (stereo not drawn)	-15.1	93.5*	21.2	-9.2	35.9	27.1
CCOc1ccc(-n2c(C)c(C(C)=O)c3cc(OC(C)=O)ccc32)cc1	32.4	26.2	46.3	41.8	·	79.0*
CN(C)c1ccc(NC(=O)c2cnsn2)cc1	33.5	-8.2	11.3	31.2	3.4	73.8*
Cc1cc(C)cc(N(C(=O)c2nsc(Cl)c2Cl)C(C(=O)NC2CCCC2)c2ccc(O)cc2)c1 (stereo not drawn)	-1.6	59.5*	10.5	23.5	16.9	19.6
COc1ccc(/C=C2\SC(=S)N(CCCC(=O)N3CCOCC3)C2=O)cc1	16.7	-15.4	8.2	-17.0	25.8	94.7*
O=C(Nc1ccc2c(c1)C(=O)NC2=O)c1cccc(C(F)(F)F)c1	-15.9	-3.7	1.8	-5.0	·	-10.2
O=C(O)c1cccc(N/N=C/c2cccnc2)c1	17.7	57.7*	-0.9	5.2	36.2	-24.5
Cc1cc(N2CCCCC2)n2ncc(-c3ccccc3)c2n1	-33.2	-85.7	-1.7	77.1*	8.4	81.4*
